In the library only some 3.5% were active in any assay of this set; here they are far more common.
MITF inh – inhibitors of human MITF; AlphaScreen MITF homodimerization, bead proximity signal; 650,000 tested, 0.91% active; inhibition, % at 2.6 µM; O75030; in the data active = inhibition above about 50%;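 note: 0% = vehicle wells with protein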
TEAD-YAP inh – TEAD-YAP interaction inhibition. HEK-TIYL cells, TEAD-Gal4/YAP UAS-luciferase luminescence. inhibition, % at 9.12 µM. 640,000 tested, 1.4% active. AID 1259422; in the data active = inhibition above about 32%;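 note: 0% = median of test compound wells and 100% = reference inhibitor wells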
GPR151 ag – activates the human receptor GPR151; AID 1508602; activation, % at 11.2 µM; 650,000 tested, 1% active; Q8TDV0; PathHunter beta-arrestin GPR151 cells, luminescence; in the data active = activation above about 4.9%;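 note: 0% = median of compound wells and 100% = cells with positive control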
Target sequence (Q8TDV0 whole entry, looked up): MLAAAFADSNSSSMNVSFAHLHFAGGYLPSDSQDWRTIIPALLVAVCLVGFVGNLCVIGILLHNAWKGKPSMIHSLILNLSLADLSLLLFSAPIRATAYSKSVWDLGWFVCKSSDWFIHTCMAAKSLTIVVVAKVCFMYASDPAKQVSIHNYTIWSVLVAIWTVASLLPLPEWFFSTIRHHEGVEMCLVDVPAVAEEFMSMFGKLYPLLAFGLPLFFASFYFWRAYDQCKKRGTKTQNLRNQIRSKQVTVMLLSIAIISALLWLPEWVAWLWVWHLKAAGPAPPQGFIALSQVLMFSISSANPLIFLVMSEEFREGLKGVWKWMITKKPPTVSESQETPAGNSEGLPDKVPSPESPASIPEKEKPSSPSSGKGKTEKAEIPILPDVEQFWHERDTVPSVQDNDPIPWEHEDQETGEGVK
FBW7 activator – activators of human E3 ligase FBW7 | Q969H0 | AlphaScreen FBW7–phospho-cyclin E peptide binding, activator screen | normalized activity (activation), % at 26.1 µM | 650,000 tested, 0.13% active; in the data active = normalized activity above about 1.9%;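 note: purified mutant Fbw7 with reduced substrate affinity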
GPR151 confirm – confirmation of human GPR151 activators. activation, % at 11.2 µM. GPR151 PathHunter beta-arrestin cells, luminescence, 90 min; % of EA-reagent control over plate median. 6,700 tested, under 10 active. shares compounds with GPR151 ag;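 active = mean percent activation across replicates above the confirmation screen cutoff of 4.91%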
GPR119 ag – counter-screen for GPR151 activators: effect on human GPR119. shares compounds with GPR151 ag. GPR119 PathHunter beta-arrestin cells, luminescence, 90 min; 0 = compound-well median, 100 = enzyme-acceptor control. activation, % at 11.2 µM. 6,700 tested, 0.3% active;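 active = mean percent activation in the counterscreen above 29.09%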;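 note: counterscreen on off-target GPR119 to flag nonselective hits from the GPR151 activator screen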
* hit, by the source's call.

For CCc1nnc(NC(=O)C2(NC(=O)Nc3c(C)cccc3C)CCCCC2)s1 the results were MITF inh 13.6, TEAD-YAP inh 4.3, GPR151 ag 0.9 and FBW7 activator 0.1.
`CCn1c(SCc2nc(-c3cccs3)no2)nnc1-c1ccco1` gave MITF inh -139.1, TEAD-YAP inh -2.7, GPR151 ag 6.9*, FBW7 activator 0.0, GPR151 confirm -0.1 and GPR119 ag 6.9.
`O=C(Nc1ccc(Cl)cc1)C1CC(c2ccccc2O)=NO1` (centres undefined) gave MITF inh -3.6, TEAD-YAP inh -10.9, GPR151 ag 5.5*, FBW7 activator -0.1, GPR151 confirm -0.8 and GPR119 ag -17.2.
For CCCC(=O)Nc1ccc(NC(=O)c2ccc(I)cc2)cc1 the results were MITF inh -3.2, TEAD-YAP inh 1.4, GPR151 ag 10.0*, FBW7 activator 0.2, GPR151 confirm 1.3 and GPR119 ag -4.0.
`O=C(Cn1cc2c(n1)CCCC2)N1CCc2ccccc2C1` gave MITF inh 10.7, TEAD-YAP inh 8.4, GPR151 ag -0.1 and FBW7 activator 0.1.
COc1ccc(/C=N/Nc2ccc([N+](=O)[O-])cc2[N+](=O)[O-])c(O)c1 was read as MITF inh 1.2, TEAD-YAP inh 12.6, GPR151 ag -0.5 and FBW7 activator 0.8.
`COc1ccc(Nc2nnc(Cc3ccccc3Cl)c(=O)[nH]2)c(OC)c1` gave MITF inh -0.8, TEAD-YAP inh 5.4, GPR151 ag 6.4*, FBW7 activator 0.1, GPR151 confirm 0.5 and GPR119 ag 11.7.
Screening Cc1ccc(C(=O)N/N=C/c2c3ccccc3cc3ccccc23)cn1 returned MITF inh 1.7, TEAD-YAP inh 2.7, GPR151 ag 2.0 and FBW7 activator 0.3.
`O=c1oc(-c2ccccc2F)nc2sc3c(c12)CCCC3` gave MITF inh 8.3, TEAD-YAP inh -0.5, GPR151 ag 0.0 and FBW7 activator 0.0.
For CCNc1nc(Oc2ccc(C(=O)OCC)cc2)nc(N(C)C)n1 the results were MITF inh -13.2, TEAD-YAP inh -1.7, GPR151 ag 0.5 and FBW7 activator 0.0.
O=C(c1c(F)cccc1F)N1CCN(S(=O)(=O)c2ccc(Br)cc2)CC1 was read as MITF inh 4.8, TEAD-YAP inh -14.1, GPR151 ag 6.1*, FBW7 activator -0.5, GPR151 confirm 0.4 and GPR119 ag 13.3.
Screening CC(=O)C(Sc1nnc(Nc2ccc(C(C)C)cc2)s1)C(C)=O returned MITF inh 8.8, TEAD-YAP inh -32.8, GPR151 ag 6.0*, FBW7 activator 0.1, GPR151 confirm 0.0 and GPR119 ag -3.8.
For Cc1cc2c(cc1S(=O)(=O)Nc1ncccc1C)OCCN2C the results were MITF inh 4.0, TEAD-YAP inh -3.6, GPR151 ag 6.3*, FBW7 activator -0.2, GPR151 confirm 0.3 and GPR119 ag -0.2.
Screening CCCCOc1ccc(C(NC(=O)Cc2ccccc2)NC(=O)Cc2ccccc2)cc1 returned MITF inh 3.5, TEAD-YAP inh 16.4, GPR151 ag 1.7 and FBW7 activator 0.2.
`Cn1cc(CN2CCOCC2)c(-c2ccc3c(c2)OCCO3)n1` gave MITF inh -0.7, TEAD-YAP inh 11.3, GPR151 ag 9.2*, FBW7 activator -0.1, GPR151 confirm -0.1 and GPR119 ag 3.1.
For CSCCCNC(=O)CC1C(=O)NCCN1C1Cc2ccccc2C1 (centres undefined) the results were MITF inh 10.4, TEAD-YAP inh 3.8, GPR151 ag 4.9*, FBW7 activator 0.1, GPR151 confirm -0.1 and GPR119 ag -0.2.
O=C(N/N=C/c1ccc(O)cc1)c1cccc(O)c1 was read as MITF inh -2.1, TEAD-YAP inh 23.2, GPR151 ag -5.9 and FBW7 activator -0.1.
For COc1cccc(-c2cc(C(=O)Nn3cnnc3)c3ccccc3n2)c1 the results were MITF inh 0.2, TEAD-YAP inh 11.2, GPR151 ag 5.1*, FBW7 activator -0.1, GPR151 confirm -0.1 and GPR119 ag 0.9.
Screening Cc1ccc(O)c(N=Nc2ccc(S(=O)(=O)O)cc2)c1 returned MITF inh 9.4, TEAD-YAP inh 14.0, GPR151 ag -7.2 and FBW7 activator -0.1.
Screening COc1ccccc1Nc1nc(-c2ccncc2)cs1 returned MITF inh -7.6, TEAD-YAP inh -39.8, GPR151 ag -1.4 and FBW7 activator 0.1.
Screening COc1ccc(CC2(CO)CCN(Cc3ccc(NC(C)=O)cc3)CC2)cc1 returned MITF inh 9.7, TEAD-YAP inh 7.1, GPR151 ag 5.9*, FBW7 activator -0.1, GPR151 confirm 1.5 and GPR119 ag -4.4.
Screening O=C(c1ccccc1)c1ccc(C(=O)N2CCN(c3ccccc3)CC2)o1 returned MITF inh -3.6, TEAD-YAP inh -28.7, GPR151 ag 0.2 and FBW7 activator -0.2.
COc1ccc(OC)c(/C=N/N=C2\NC(=O)C(C)S2)c1 (centres undefined) was read as MITF inh 7.7, TEAD-YAP inh -7.0, GPR151 ag -0.3 and FBW7 activator 0.3.
Screening COc1ccc(NC(=O)CN(C)S(=O)(=O)c2ccc(Cl)cc2)cc1Cl returned MITF inh 0.2, TEAD-YAP inh 6.2, GPR151 ag 10.2*, FBW7 activator 0.2, GPR151 confirm 0.0 and GPR119 ag -5.6.
C=CCc1ccc(OCCOc2ccc(/C=C3/C(=N)N4N=C(CCCC)SC4=NC3=O)cc2)c(OC)c1 was read as MITF inh 1.8, TEAD-YAP inh -5.5, GPR151 ag 0.8 and FBW7 activator -0.2.
c1csc(-c2nc3cnccn3c2NCc2ccc3c(c2)OCO3)c1 was read as MITF inh -3.2, TEAD-YAP inh -18.2, GPR151 ag -1.5 and FBW7 activator 0.1.
`c1ccc(Cn2cc(-c3ncoc3-c3ccnc(Nc4ccc(N5CCOCC5)cc4)c3)cn2)cc1` gave MITF inh 12.7, TEAD-YAP inh 45.3*, GPR151 ag 6.0*, FBW7 activator -0.4, GPR151 confirm -0.1 and GPR119 ag -3.3.
Screening CC(=O)Nc1ccc(S(=O)(=O)Nc2ccccc2C(C)C)cc1 returned MITF inh 5.5, TEAD-YAP inh 4.4, GPR151 ag 5.9*, FBW7 activator -0.1, GPR151 confirm 0.1 and GPR119 ag -13.8.
c1nc(N2CCCCC2)c2sc3nc(N4CCOCC4)c4c(c3c2n1)CCCC4 was read as MITF inh 5.4, TEAD-YAP inh -7.3, GPR151 ag 6.2*, FBW7 activator 0.2, GPR151 confirm -0.8 and GPR119 ag -5.7.
Screening CCOc1ccccc1NS(=O)(=O)c1ccc(OC)c(Cl)c1 returned MITF inh -5.1, TEAD-YAP inh 1.7, GPR151 ag 5.5*, FBW7 activator -0.1, GPR151 confirm -0.7 and GPR119 ag -4.5.
For COc1ccc(Nc2nc(-c3ccc([N+](=O)[O-])cc3)nc3ccccc23)cc1 the results were MITF inh -6.1, TEAD-YAP inh -0.3, GPR151 ag -0.6 and FBW7 activator 0.0.
